This excerpt belongs to a sample that is enriched for hits.
DT40 TDP1 no CPT: qHTS for Inhibitors of human tyrosyl-DNA phosphodiesterase 1 (TDP1): qHTS in cells in absence of CPT; DT40 Tdp1-/- hTDP1 cells, no CPT, ATP luminescence, 48 h; AID 686978, 2013; Potency, µM (doses to about 46.2 µM), most hits filed as inhibitors; actives 15% (n = 420,000); further: nearly all actives have a fitted effect of over 55% in size
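Growth kinetics read by CellTiter-Glo luminescence after ≥48 hr at 37 °C. Cells: DT40 Tdp1-/- stably carrying human TDP1, 400 per well, compound exposure in the absence of CPT (DMSO vehicle).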
HT1080 IDH1KD tx: qHTS for induction of synthetic lethality in tumor cells producing 2HG: qHTS for the HT-1080-IDH1KD cell line; actives 2% (n = 360,000); AID 686971, 2013; HT-1080 IDH1 knockdown viability, ATP luminescence, 48 h; Potency, µM (series often up to 46.1 µM), usual class: cytotoxic
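Knockdown cells (IDH1KD HT-1080) received compounds 2 h after plating at 750 cells/well and were kept 48 h at 37 °C in 5% FBS RPMI. A CellTiter-Glo luminescence read gave % activity for curve fitting.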
DT40 TDP1 CPT: qHTS for Inhibitors of human tyrosyl-DNA phosphodiesterase 1 (TDP1): qHTS in cells in presence of CPT; actives 12% (n = 420,000); chicken DT40 Tdp1-/-;hTDP1 cells + 20 nM CPT, ATP luminescence, 48 h; AID 686979, 2013; Potency, µM (top dose mostly 46.2 µM), hits mostly inhibitors; further: nearly all actives have a fitted effect of over 55% in size
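Chicken DT40 Tdp1-/- cells complemented with human TDP1, 400 cells/well, exposed to compounds plus 20 nM camptothecin for at least 48 h at 37 C; viability read as ATP content by CellTiter-Glo luminescence.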
HT1080-NT tox: qHTS for induction of synthetic lethality in tumor cells producing 2HG: qHTS for the HT-1080-NT fibrosarcoma cell line. HT-1080-NT fibrosarcoma viability, CellTiter-Glo ATP luminescence, 48 h. Potency, µM (doses to about 46.1 µM), usual class: cytotoxic. actives 1.6% (n = 360,000). AID 686970, 2013;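 further: NT is the 2HG producing partner of a matched IDH1 knockdown line; nearly all actives have a fitted effect of over 55% in size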
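Compounds were tested in concentration-response format on HT-1080-NT cells for 48 hours at 37 degrees C. Cell viability came from CellTiter-Glo luminescence; curves were classified by r2, response magnitude and activity.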
12-LOX inh: Primary qHTS assay for inhibitors of human arachidonate 12S-lipoxygenase (ALOX12): Round 2 | Polyunsaturated fatty acid lipoxygenase ALOX12 (Homo sapiens), P18054 | purified 12hLO, xylenol orange hydroperoxide absorbance | Potency, µM (highest dose often 108 µM), hits mostly inhibitors | actives 1.1% (n = 580,000) | AID 1671190, 2021
Target sequence (P18054 whole entry, looked up): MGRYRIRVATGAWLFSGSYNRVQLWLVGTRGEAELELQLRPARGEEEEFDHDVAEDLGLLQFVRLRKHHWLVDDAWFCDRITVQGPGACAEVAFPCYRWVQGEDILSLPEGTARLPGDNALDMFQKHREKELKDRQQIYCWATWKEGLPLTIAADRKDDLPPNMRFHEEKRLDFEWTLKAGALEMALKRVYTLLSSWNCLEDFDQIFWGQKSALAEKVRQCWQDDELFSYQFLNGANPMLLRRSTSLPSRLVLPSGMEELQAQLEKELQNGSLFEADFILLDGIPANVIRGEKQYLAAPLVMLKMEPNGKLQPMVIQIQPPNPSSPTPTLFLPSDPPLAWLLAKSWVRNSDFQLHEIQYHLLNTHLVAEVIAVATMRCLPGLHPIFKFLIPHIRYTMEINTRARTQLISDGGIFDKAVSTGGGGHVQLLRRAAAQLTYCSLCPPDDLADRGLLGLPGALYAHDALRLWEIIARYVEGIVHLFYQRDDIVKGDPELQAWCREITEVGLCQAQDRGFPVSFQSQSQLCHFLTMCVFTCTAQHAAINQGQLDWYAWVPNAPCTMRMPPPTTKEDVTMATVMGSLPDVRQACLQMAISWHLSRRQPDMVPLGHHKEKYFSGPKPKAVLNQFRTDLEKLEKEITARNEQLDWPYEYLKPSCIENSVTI
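Purified human 12hLO at 150 nM in 25 mM Hepes, 0.01% Triton X-100, pH 7.0, preincubated 15 min at room temperature with compound. Reaction started with 40 uM arachidonic acid, 30 min at room temperature. Hydroperoxide measured by Fe-xylenol orange, 573/405 nm absorbance ratio.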
IL1B secr inh: qHTS for Inhibitors of Inflammasome Signaling: IL-1-beta AlphaLISA Primary Screen | THP-1 LPS/ATP IL-1B secretion, AlphaLISA, 16 h; active compounds read low | activity change, % at 57.5 µM | actives 4.7% (n = 360,000); in the data active means activity change below about -50%; inconclusive means mostly about -30% to -49%
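Secreted IL-1B measured by AlphaLISA bead assay after 16 h compound exposure of THP-1 cells; compounds (final up to 57.5 uM) added 1 h before LPS (250 ng/mL) and ATP (1.25 mM) stimulation; lower signal means less secretion.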
Hits are given with their value; - = inactive; ? = inconclusive; . = no result shown; [ ] = another dose, or the depositor's remark. Unless noted, the call rests on the fitted dose curve; in most records, active means well fitted curve in the direction sought with a large enough effect; inconclusive means small, poorly fitted or top-dose-only effect, or another doubt; inactive means no such curve, though single readings can be large; an effect the other way counts as inactive or inconclusive.

SMILES | DT40 TDP1 no CPT | HT1080 IDH1KD tx | DT40 TDP1 CPT | HT1080-NT tox | 12-LOX inh | IL1B secr inh
O=C(N[C@H]1CCC(=O)N(CCSc2ccc(Br)cc2)CC1)OCc1ccccc1 | 16µM | ? | 15µM | ? | ? | -
COc1cccc(C2=Cc3ccc(F)cc3C(CC(C)=O)N2c2ccc(C#CC3(O)CCCCC3)cc2)c1 (stereo unspecified) | ? | ? | ? | ? | 15.8µM | -
COc1cccc(-c2nc3cc(SC)ccc3cc2CN(C(=O)c2csc(C)n2)C2CC2)c1 | ? | . | -[9.04 µM] | . | - | .
CC(C)c1[nH]nc2c1C(c1cccs1)C(C#N)=C(N)O2 (stereo unspecified) | ? | - | ? | ? | ? | -86.0
CC(C)C(C)NC(=O)COc1ccc(OCc2ccccc2)cc1 (stereo unspecified) | ? | - | ? | - | - | -
O=c1cc(OCc2ccccc2)cc[nH]1 | - | - | - | - | - | -66
CCN(CC)c1ccc(S(=O)(=O)N2CCOCC2)cc1NC(=O)CSC(=S)N1CCCC1 | 10µM | - | 18µM | - | - | ?
CCOc1ccc2oc(C(=O)N(C)CCc3ccc(OC)c(OC)c3)c(C)c2c1 | ? | - | 21µM | - | - | -
CC(=O)c1ccc(N2CCN(C(=O)c3ccc(Br)cc3)CC2)c(F)c1 | 13µM | - | 9.2µM | - | - | -
CC(C)(C)Nc1ncnc2sc(-c3ccccc3)cc12 | 23µM | - | 26µM | - | - | -
CCOC(=O)C1=C[C@@H](C(C)(C)C)N(S(=O)(=O)c2ccc(C)cc2)[C@H]1c1ccccc1 | ? | ? | ? | ? | ? | -
COc1ccc(CCNCC(O)COc2cccc(Br)c2)cc1 (stereo unspecified) | ? | ? | ? | ? | ? | -58.6
CCNC(=O)C1CCN(C(=O)N2CC3CC(C2)[C@H]2CCCC(=O)N2C3)CC1 (stereo partly specified) | . | . | . | . | - | .
C=CCn1c(Cc2ccccc2)nc2c(cnn2-c2ccccc2)c1=O | 23µM | ? | ? | ? | ? | -
O=C(COc1ccc(Cl)cc1)Nc1cc2c3c(c1)CC(=O)N3CCC2 | 21µM | - | 21µM | - | - | -
COc1ccc([N+](=O)[O-])cc1NC(=O)COC(=O)c1ccc2c(c1)NC(=O)CS2 | . | . | . | . | - | .
O=c1[nH]nc(CNc2ccc(Cl)cc2Cl)c2ccccc12 | ? | ? | ? | - | - | -
CC(C)c1nc2sc3c(=S)nc[nH]c3c2c2c1CCC2 | 23µM | - | ? | - | ? | -
CCOc1ccc(S(=O)(=O)N(CC(=O)Nc2cccc(OC)c2)c2ccccc2)cc1 | . | . | . | . | - | .
CCN(Cc1ccccc1)S(=O)(=O)c1ccc(C(=O)N(CCCN(C)C)c2nc3ccc(F)cc3s2)cc1 | - | ? | ? | ? | ? | -101.3
CC(OC(=O)c1cc2ccccc2cc1O)C(=O)Nc1ccc(S(N)(=O)=O)cc1 (stereo unspecified) | - | - | - | - | - | -
O=C1NC(Cc2ccc(O)cc2)c2nc3cc(F)ccc3c(=O)n2-c2cc(Cl)ccc21 (stereo unspecified) | . | . | . | . | - | .
CCc1nn(CCCC(=O)N(C)Cc2ccccc2)c(=O)c2cc3occc3n12 | ? | - | 16µM | - | - | -
CC(Sc1nnc(COc2ccc3c(c2)CCCC3)n1C)C(=O)Nc1ccc2c(c1)OCO2 (stereo unspecified) | . | . | . | . | - | .
Cc1ccccc1-c1cc(C(=O)NC(C)C)c2ccccc2n1 | . | . | . | . | - | .
SMILES | DT40 TDP1 no CPT | HT1080 IDH1KD tx | DT40 TDP1 CPT | HT1080-NT tox | 12-LOX inh | IL1B secr inh
c1ccc(-c2ccc3ncc(Nc4ccncc4)n3n2)cc1 | . | . | . | . | - | .
CCCCNC(=O)C(C)N(CCN(C)C)C(=O)CCCN1C(=O)NC(c2ccc([N+](=O)[O-])cc2)C(C(=O)OCc2ccccc2)=C1C (stereo unspecified) | 23.1µM | ? | 18.4µM | ? | . | -78.8
CSc1nc2ccc(NC(=O)c3nn(C(C)C)c(=O)c4ccccc34)cc2s1 | ? | - | 18µM | - | - | -52
Cc1cccc(OCC(=O)Nc2cc(S(=O)(=O)N3CCOCC3)ccc2N2CCCC2)c1C | 16.4µM | - | ? | - | - | -81.3
CN(CC1CCOC1)S(=O)(=O)Cc1ccccc1Cl (stereo unspecified) | . | . | . | . | - | .
CCc1noc(-c2cn(C3CCN(C(=O)c4ccc(Cl)s4)C3)nn2)n1 (stereo unspecified) | . | . | . | . | - | .
O=C(CSc1nccn1Cc1ccc2c(c1)OCO2)Nc1nc2ccccc2s1 | . | . | . | . | - | .
Cc1nc(-c2ccc(S(=O)(=O)N3CCN(c4cccc(C(F)(F)F)c4)CC3)cc2)co1 | 18.4µM | . | ? | . | - | .
